One test concerns the target DAGLA. Description: pooled miR-30 sensor sort-seq; sequence = guide strand. The settings on record: shRNA.
As to TAGCGGAGCATCTCTTGTGAAT, the sensor-assay potency score (higher = more potent) was -1.2.
The same measure, in the same setting: next, TTTGTAGCGGAGCATCTCTTGT: -1.44; TTGAGGGTCGGATACTGTGGGC: -1.18; TATATTTATAGAATAAGCTATA: -0.774.
Same read-out and setting: next, TTGTAGTTCTCCAGCACCTTGT: -0.221; TCTTCTTGATGTACTCAGCTGA: 0.266.
On the same count and under the same terms, next, TAAACATGTACAGCACTGCAGG: -1.11; TTCATCTGAGAGTCTGTCTTGT: 0.509; TTGAGGTCGAGGTACTTGGTGT: -0.552.
Sequence TTAAGTACAAAAAAAGTCTGGG came in with a sensor-assay potency score (higher = more potent) of 0.278.
The same measure, in the same setting: next, TTAGGAACGGTGCACACTCATG: -1.56.
ATTCTTGGCAGTGAGGTCGTTG showed a sensor-assay potency score (higher = more potent) of -0.825.

The next test addresses DAZ2. The description is as above. As to conditions: shRNA.
Regarding TGGATAAGCAGAATAAGCCTGA, the sensor-assay potency score (higher = more potent) is -0.294.
The same measure, in the same setting: next, TATACAGGCAACTGATATCCAG: -0.956.
In turn, TCGTGATTATCTTCACTTCTTT registered a sensor-assay potency score (higher = more potent) of -0.86.

In the next test the target is DCAF4L2. The description is as above. As to conditions: shRNA.
Regarding TTTGCAGAGAAGTCACTGCTGA, the sensor-assay potency score (higher = more potent) amounted to 0.521.
Consider TAGCTGGTTCTTTCGTAGCATG, for which the sensor-assay potency score (higher = more potent) was -1.53.
The same measure, in the same setting: next, TTTTCTTTTGTCAACTGCCCAT: -0.395.
The same measure, in the same setting: next, TCTGACTGTCTTTTTCTGCTTG: 0.906.
As to TTAACTGAAACAACTTTACAGA, the sensor-assay potency score (higher = more potent) is -0.678.
The sequence TACCTATGAACAGCGACGCTGG gave a sensor-assay potency score (higher = more potent) of -0.732.
Consider TTATCTTTGACACTGAGCCCTT, for which the sensor-assay potency score (higher = more potent) is -0.414.
Same read-out and setting: next, TGTATCTTCTCTATTGACCTAT: 0.0322.
On the same count and under the same terms, next, TTCTTCGTTCACATGCACGGGT: 0.233; TACTGTGTTACACATTTAGTGG: -1.02.
Same read-out and setting: next, TTGGAGTATCTGCAAGTCCCAC: -0.914; TAAACATCTCACAAACTGCTGC: -0.0348.

Another test deals with DCHS2. The description is as above. As to conditions: shRNA.
On to TGGATTATCATTGACATCCAGC, for which the sensor-assay potency score (higher = more potent) was -1.15.
Consider TTCATAGTCAAACTGTCGCCGC, for which the sensor-assay potency score (higher = more potent) is -0.481.
Same read-out and setting: next, TTATAGTAAAGCACTCATCAGT: -0.223.
In turn, TAGAAAGAAACAAGTCTCCGGT showed a sensor-assay potency score (higher = more potent) of 0.782.
Same read-out and setting: next, TGAATTATCATTCTCATCCTGT: 0.421; TGTACCTTGATTACAGTCGTAT: -0.366; TATATCAGTCACCTGTACCTTG: 0.322.
ATACTTATTAAACTCAACCATT returned a sensor-assay potency score (higher = more potent) of -1.29.
Same read-out and setting: next, TTTTCTGGAACAATACAGCTGA: 0.21; TAATCTAGAATCGCTTTTGTTG: -0.749; TAGAATAGGTCAATTCTCCATA: -0.353.
On the same count and under the same terms, next, TTGAGAACATAAACTGAGGTGC: 0.162.

Values taken from the OligoGym collection.
Note: reference of the scale not given here.
